Assay [1] concerns Zika virus NS2B-NS3 protease. Nature of the assay: Primary screen GU AMC qHTS for Zika virus inhibitors (AID 1347154). Note: nearly all actives have a fitted effect of over 70% in size. Note: potency is the fitted concentration of half-maximal effect. Summed up:
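Fluorogenic AMC-substrate cleavage by noncovalent NS2B-NS3 protease complex (25 nM, pH 8.0 Tris buffer with Tween 20) followed for 15 minutes at room temperature (~20% conversion). Percent inhibition from ex340/em450 signal change, fitted by 4-parameter Hill equation.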
(qHTS replaces the single test concentration by a dilution series.)

The nature of assay [2]: Confirmatory screen NINDS Rhodamine qHTS for Zika virus inhibitors (AID 1347161). Note: potency is the fitted concentration of half-maximal effect; nearly all actives have a fitted effect of over 60% in size. The note with it: purified enzyme assay, Rhodamine110 substrate fluorescence, 15 min. Summed up:
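Single-chain NS2B-NS3 protease, 25 nM, pH 8.0; compounds preincubated 15 min. Activity: Rhodamine110 release from 1.5 microM substrate over 15 min, room temperature, data fitted to 4-parameter Hill.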

The subject of assay [3] is Zika virus NS2B-NS3 protease (linked construct). Nature of the assay: 384 well plate NINDS Rhodamine confirmatory qHTS for Zika virus inhibitors (AID 1347164). Note: potency is the fitted concentration of half-maximal effect; nearly all actives have a fitted effect of over 65% in size. The note with it: rhodamine-110 peptide substrate fluorescence. In outline:
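Compounds are incubated about 15 minutes with linked protease (5, 30 or 60 nM final). Rhodamine 110-tagged Ac-LKRR substrate (10 microM final) is added and fluorescence measured after 25 minutes.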

A short description of assay [4]: Vero cells viability qHTS for Zika virus inhibitors (AID 1347167). In outline:
(§1)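 Luminescent ATP readout (CellTiter Glo) after 30 min at 37 degrees C gives viability; cells in DMEM + 4% FBS were treated 24 to 48 hours with compound, following overnight attachment.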

Assay [5] is described as follows: HepG2 cells viability qHTS for Zika virus inhibitors (AID 1347168). Summed up:
as §1

Assay [6] addresses Lysine-specific demethylase 5B (Homo sapiens) (UniProt Q9UGL1). Description: Optimization screen for KDM5B Histone Demethylases FDH coupled qHTS against the LOPAC library (AID 1347166). Summed up: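 KDM5BDeltaAP (200nM final) in 50mM HEPES pH 7.5, 0.01% Tween-20 was preincubated with compound for 10 min at room temperature. A substrate mix of 12.5uM H3K4Me3, 25uM a-ketoglutarate, ascorbate, Fe2+, NAD+ and formaldehyde dehydrogenase was then added. NADH fluorescence (340/450 nm) was read initially and after 30 min.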

The test system of assay [7] is Zika virus NS2B-NS3 protease (unlinked complex). Nature of the assay: Primary screen GU Rhodamine qHTS for Zika virus inhibitors: Unlinked NS2B-NS3 protease assay (AID 1347159). Note: nearly all actives have a fitted effect of over 60% in size. Summed up: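 Buffer 10 mM Tris-HCl pH 8.0, 0.01% Tween 20. Unlinked protease 25 nM; compound preincubation 15 min, RT, protected from light. Substrate Rhod110, 1.5 microM; ~15% conversion in 15 min.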

The subject of assay [8] is Zika virus NS2B-NS3 protease (linked construct). Description: Primary screen NINDS Rhodamine qHTS for Zika virus inhibitors (AID 1347160). Note: nearly all actives have a fitted effect of over 55% in size. Conditions: outcome: dose series up to 57.1 µM. Summed up:
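Aprotinin served as in-plate control. Conditions: 25 nM linked NS2B-NS3, pH 8.0 Tris buffer, titrated compounds, 15 min preincubation and 15 min reaction with 1.5 microM Rhod110 substrate at room temperature.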

Records with an inconclusive call do not appear. Where a call stands in place of a potency, no number is given. Values without a mark were called inactive. The source made the active and inactive calls. Calls come from the whole dose curve; as a rule, active = well fitted curve in the direction sought with a large enough effect; inconclusive = small, poorly fitted or top-dose-only effect, or another doubt; inactive = no such curve, though single readings can be large; an effect the other way counts as inactive or inconclusive.

Lysine-specific demethylase 5B (Homo sapiens), sequence (Q9UGL1 whole entry, looked up): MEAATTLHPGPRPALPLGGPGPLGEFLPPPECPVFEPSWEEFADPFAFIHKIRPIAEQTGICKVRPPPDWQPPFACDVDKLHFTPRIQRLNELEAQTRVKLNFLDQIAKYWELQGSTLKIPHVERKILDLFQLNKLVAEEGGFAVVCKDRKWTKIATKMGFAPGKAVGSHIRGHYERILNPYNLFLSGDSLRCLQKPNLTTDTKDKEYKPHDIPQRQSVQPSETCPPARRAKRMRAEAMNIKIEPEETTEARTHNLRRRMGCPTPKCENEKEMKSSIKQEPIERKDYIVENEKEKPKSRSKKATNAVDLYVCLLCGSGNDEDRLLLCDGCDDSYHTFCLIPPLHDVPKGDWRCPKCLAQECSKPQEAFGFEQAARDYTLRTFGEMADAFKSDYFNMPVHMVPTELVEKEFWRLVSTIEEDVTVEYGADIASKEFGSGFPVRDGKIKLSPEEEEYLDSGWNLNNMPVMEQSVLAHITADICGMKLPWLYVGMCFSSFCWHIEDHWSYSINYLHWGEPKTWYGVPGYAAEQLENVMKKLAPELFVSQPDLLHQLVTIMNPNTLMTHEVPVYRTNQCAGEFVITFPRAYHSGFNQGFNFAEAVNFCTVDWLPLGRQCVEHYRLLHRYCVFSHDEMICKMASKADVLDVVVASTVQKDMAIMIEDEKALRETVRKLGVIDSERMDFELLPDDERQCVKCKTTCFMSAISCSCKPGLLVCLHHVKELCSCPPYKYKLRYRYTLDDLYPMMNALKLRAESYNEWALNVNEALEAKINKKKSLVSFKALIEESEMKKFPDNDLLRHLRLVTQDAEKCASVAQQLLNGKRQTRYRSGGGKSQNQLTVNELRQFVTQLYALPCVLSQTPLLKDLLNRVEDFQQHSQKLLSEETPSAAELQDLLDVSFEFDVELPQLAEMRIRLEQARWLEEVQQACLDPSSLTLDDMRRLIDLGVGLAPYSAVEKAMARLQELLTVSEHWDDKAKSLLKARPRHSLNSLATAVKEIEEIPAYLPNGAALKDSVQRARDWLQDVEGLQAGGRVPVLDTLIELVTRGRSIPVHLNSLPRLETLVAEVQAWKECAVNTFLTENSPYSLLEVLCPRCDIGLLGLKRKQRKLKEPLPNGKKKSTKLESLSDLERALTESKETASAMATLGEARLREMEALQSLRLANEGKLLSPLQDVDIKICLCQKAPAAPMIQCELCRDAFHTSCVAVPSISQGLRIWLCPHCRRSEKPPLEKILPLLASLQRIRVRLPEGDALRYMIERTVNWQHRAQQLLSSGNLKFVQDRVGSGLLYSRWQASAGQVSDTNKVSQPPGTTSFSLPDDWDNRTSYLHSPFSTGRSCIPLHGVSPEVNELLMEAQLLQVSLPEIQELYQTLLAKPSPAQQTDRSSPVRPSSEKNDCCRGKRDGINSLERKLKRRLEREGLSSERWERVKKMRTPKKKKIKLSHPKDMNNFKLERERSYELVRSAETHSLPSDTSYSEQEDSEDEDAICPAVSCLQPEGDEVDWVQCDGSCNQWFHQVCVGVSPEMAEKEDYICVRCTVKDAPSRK

Consider `CC1(C)C(C=C(Cl)Cl)C1C(=O)OC(C#N)c1cccc(Oc2ccccc2)c1` (stereo not drawn), for which, in assay [1], the Potency result is “inactive”.
`C[C@]12CC[C@@H]3c4ccc(OC(=O)N(CCCl)CCCl)cc4CC[C@H]3[C@@H]1CC[C@@H]2O`: the Potency in assay [1] was 15.8 µM (active); in assay [2], 1.97 µM (active); in assay [3] it was 39.8 µM (active). Further, the Potency entry in assay [4] is “inactive”. For the same compound, the result in assay [5] was inactive.
For the compound `CCN[C@@H](C)Cc1ccccc1`, the Potency entry in assay [1] is “inactive”.
As for `Cc1ncsc1CCCl`, the Potency entry in assay [1] is “inactive”. In addition, in assay [6], the outcome was inactive.
As for `CC(C)N(CCC(C(N)=O)(c1ccccc1)c1ccccn1)C(C)C` (stereo not drawn), in assay [1], the Potency result was “inactive”. Besides, the result in assay [7], in assay [8] and in assay [6] was inactive.
For `CCC1(c2ccc(N)cc2)CCC(=O)NC1=O` (stereo not drawn), in assay [1], the Potency entry is “inactive”. In assay [6], the call was inactive.
On to `CC(C)(C)NCC(O)c1ccccc1Cl` (stereo not drawn), for which the Potency result in assay [1] is “inactive”. Moreover, the outcome in assay [6] was inactive.
As to `O=c1oc2ccccc2c(O)c1Cc1c(O)c2ccccc2oc1=O`, in assay [1], the Potency entry was “inactive”.
Consider `CN1C(=O)CCS(=O)(=O)C1c1ccc(Cl)cc1` (stereo not drawn), for which the Potency entry in assay [1] was “inactive”. In addition, the compound was called inactive in assay [6].
Take `O=C1c2ccccc2C(=O)c2ccccc21`: the Potency entry in assay [1] is “inactive”.
With `C=CCN1C[C@H](C)N([C@H](c2ccc(C(=O)N(CC)CC)cc2)c2cccc(OC)c2)C[C@H]1C`, the Potency entry in assay [1] was “inactive”. The activity change, negative = inhibition in assay [7] is -8.84% [at 19.1 µM]; in assay [8], 6.42% [at 10.7 µM].
`CN(C)CCc1c[nH]c2cccc(OP(=O)(O)O)c12`: the Potency entry in assay [1] was “inactive”.
For the compound `O=C(O)CCCc1ccc(N(CCCl)CCCl)cc1`, in assay [1], the Potency entry is “inactive”. For the same compound, in assay [6], the result was inactive.
Regarding `COc1ccc2c3c1O[C@H]1[C@H](O)CC[C@H]4[C@@H](C2)N(C)CC[C@@]341`, the Potency result in assay [1] was “inactive”.
Same read-out and setting: for `CC(C)C[C@H](CN)CC(=O)O` the value was “inactive”; for `CC(C)(N)Cc1ccccc1Cl`, “inactive”.
In the case of `COc1ccc2c(c1OC)C(=O)O[C@H]2[C@@H]1c2cc3c(cc2CCN1C)OCO3`, the Potency entry in assay [1] is “inactive”. In addition, the call in assay [6] was inactive.
On to `C=C(C)[C@H]1CN[C@H](C(=O)O)[C@H]1CC(=O)O`, for which the Potency entry in assay [1] is “inactive”. The result in assay [6] was inactive.
`COc1cc(OC)c(OC)cc1C=O`: the Potency result in assay [1] was “inactive”.
As to `NNc1ccccc1`, in assay [1], the Potency entry is “inactive”.
Consider `CCN[C@H](C)Cc1cccc(C(F)(F)F)c1`, for which the Potency result in assay [1] is “inactive”.
For the compound `O=c1[nH]oc2c1CCNC2`, in assay [1], the Potency result was “inactive”. The result in assay [6] was inactive.
Regarding `COc1cc(CC(C)N)cc(OC)c1OC` (stereo not drawn), the Potency result in assay [1] is “inactive”.
For `CCC(C)C(C)(COC(N)=O)COC(N)=O` (stereo not drawn), the Potency entry in assay [1] was “inactive”.
For the compound `CC(C)c1cccc(C(C)C)c1O`, the Potency result in assay [1] is “inactive”. In assay [6], the outcome was inactive.

These data come from PubChem BioAssay (NCATS).
